Legend:
Assay in all cases: log2 ratio of Biotin-Ahx-Ub-VS probe labelling (fragment/DMSO); higher = less target engagement (more negative = stronger competition), active = hit call of the paper (q ≤ 0.05, log2 ratio ≤ -1)
Details in all cases: compound concentration: 200 uM; treatment time: 3 h
USP9X = USP9X (UniProt Q93008)
Method in brief: (§1)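 HEK293T lysate (495 µg per sample, in Tris/CHAPS/IGEPAL buffer with protease inhibitors) was exposed in triplicate for 3 h to fragment at 200 µM or to vehicle, then to Biotin-Ahx-Ub-VS at 0.5 µM final for 1 h. Labelled DUBs were enriched on NeutrAvidin, digested with LysC and trypsin, and analysed by diaPASEF LC-MS/MS. Spectronaut label-free quantities were normalised to the global median, and values are average log2 ratios of fragment over vehicle from an unpaired t-test. Only proteins with ≥2 unique peptides were used.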

UniProt O00487 = molecular target: UniProt O00487
Sequence of UniProt O00487 (O00487 whole entry): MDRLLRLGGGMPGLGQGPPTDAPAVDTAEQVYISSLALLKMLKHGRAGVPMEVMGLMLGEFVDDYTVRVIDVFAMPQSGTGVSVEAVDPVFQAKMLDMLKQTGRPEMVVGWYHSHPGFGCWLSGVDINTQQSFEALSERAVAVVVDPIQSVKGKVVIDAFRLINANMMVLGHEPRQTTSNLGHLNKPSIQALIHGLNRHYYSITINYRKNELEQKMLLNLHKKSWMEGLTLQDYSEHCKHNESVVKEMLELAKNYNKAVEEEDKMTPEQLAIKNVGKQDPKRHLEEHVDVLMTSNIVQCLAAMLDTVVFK
Method in brief: as §1

UniProt O00507 = molecular target: UniProt O00507
Method in brief: as §1

UniProt P51784 = molecular target: UniProt P51784
Sequence of UniProt P51784 (P51784 whole entry): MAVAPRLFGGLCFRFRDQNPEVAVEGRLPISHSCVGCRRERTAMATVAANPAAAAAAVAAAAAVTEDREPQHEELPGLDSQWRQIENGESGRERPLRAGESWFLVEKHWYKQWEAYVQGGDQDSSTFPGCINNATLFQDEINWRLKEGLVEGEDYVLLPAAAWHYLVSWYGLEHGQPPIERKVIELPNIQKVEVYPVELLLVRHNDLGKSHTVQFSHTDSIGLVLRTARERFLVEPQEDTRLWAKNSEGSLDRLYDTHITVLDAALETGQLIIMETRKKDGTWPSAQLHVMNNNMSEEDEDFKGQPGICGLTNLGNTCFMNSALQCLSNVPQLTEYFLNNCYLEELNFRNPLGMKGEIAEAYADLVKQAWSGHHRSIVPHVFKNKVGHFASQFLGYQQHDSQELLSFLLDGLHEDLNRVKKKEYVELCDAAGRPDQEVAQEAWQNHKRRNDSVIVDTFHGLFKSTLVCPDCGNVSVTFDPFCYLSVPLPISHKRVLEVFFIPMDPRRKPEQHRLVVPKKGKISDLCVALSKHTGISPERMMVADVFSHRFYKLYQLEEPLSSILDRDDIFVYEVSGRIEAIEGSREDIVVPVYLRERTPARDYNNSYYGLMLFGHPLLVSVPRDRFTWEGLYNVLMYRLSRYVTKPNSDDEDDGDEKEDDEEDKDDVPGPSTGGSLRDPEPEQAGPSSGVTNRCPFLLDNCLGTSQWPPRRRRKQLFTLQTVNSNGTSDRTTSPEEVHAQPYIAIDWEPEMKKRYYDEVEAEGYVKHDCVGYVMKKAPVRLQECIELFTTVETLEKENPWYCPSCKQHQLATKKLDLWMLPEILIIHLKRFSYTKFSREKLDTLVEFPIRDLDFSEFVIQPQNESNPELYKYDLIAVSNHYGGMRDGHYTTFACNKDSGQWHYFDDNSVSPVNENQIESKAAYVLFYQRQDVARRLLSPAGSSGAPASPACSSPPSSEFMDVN
Method in brief: as §1

UniProt Q5T2D3 = molecular target: T1, UniProt Q5T2D3
T1 sequence (whole entry): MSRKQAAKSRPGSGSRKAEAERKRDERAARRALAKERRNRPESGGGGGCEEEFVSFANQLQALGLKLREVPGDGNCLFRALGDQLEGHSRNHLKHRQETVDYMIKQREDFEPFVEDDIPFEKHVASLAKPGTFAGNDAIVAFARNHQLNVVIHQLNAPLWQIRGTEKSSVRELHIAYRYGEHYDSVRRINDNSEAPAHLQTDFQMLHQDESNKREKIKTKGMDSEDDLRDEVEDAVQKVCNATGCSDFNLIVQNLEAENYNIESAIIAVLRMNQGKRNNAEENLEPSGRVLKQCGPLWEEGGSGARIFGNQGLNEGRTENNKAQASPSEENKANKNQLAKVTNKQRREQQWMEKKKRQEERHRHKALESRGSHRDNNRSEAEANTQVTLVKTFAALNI
Method in brief: as §1

UniProt Q8TE49 = molecular target: T2, UniProt Q8TE49
T2 sequence (whole entry): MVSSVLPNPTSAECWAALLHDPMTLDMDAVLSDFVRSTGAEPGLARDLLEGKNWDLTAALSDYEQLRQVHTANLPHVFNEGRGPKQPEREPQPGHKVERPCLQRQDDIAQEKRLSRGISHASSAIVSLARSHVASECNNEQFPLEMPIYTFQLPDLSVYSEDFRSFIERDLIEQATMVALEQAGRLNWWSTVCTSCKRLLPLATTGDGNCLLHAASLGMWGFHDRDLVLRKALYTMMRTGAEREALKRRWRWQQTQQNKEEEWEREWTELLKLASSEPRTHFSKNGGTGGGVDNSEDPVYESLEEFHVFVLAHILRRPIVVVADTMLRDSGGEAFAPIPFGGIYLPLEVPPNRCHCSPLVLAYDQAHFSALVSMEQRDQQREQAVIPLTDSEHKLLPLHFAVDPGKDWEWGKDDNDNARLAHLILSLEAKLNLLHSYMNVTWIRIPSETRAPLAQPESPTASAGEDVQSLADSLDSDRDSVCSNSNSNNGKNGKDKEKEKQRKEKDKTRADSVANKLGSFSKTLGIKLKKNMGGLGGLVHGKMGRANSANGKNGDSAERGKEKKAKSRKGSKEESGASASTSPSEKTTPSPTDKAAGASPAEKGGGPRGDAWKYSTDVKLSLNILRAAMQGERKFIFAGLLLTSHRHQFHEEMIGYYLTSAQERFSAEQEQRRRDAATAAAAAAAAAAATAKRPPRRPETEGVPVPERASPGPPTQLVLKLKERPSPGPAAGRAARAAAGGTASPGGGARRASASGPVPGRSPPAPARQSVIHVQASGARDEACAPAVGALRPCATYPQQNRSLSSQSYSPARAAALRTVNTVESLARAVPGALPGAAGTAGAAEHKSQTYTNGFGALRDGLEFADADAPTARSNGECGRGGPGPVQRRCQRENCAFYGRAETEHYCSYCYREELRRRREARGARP
Method in brief: as §1

UniProt Q9P2H5 = molecular target: T3, UniProt Q9P2H5
T3 sequence (whole entry): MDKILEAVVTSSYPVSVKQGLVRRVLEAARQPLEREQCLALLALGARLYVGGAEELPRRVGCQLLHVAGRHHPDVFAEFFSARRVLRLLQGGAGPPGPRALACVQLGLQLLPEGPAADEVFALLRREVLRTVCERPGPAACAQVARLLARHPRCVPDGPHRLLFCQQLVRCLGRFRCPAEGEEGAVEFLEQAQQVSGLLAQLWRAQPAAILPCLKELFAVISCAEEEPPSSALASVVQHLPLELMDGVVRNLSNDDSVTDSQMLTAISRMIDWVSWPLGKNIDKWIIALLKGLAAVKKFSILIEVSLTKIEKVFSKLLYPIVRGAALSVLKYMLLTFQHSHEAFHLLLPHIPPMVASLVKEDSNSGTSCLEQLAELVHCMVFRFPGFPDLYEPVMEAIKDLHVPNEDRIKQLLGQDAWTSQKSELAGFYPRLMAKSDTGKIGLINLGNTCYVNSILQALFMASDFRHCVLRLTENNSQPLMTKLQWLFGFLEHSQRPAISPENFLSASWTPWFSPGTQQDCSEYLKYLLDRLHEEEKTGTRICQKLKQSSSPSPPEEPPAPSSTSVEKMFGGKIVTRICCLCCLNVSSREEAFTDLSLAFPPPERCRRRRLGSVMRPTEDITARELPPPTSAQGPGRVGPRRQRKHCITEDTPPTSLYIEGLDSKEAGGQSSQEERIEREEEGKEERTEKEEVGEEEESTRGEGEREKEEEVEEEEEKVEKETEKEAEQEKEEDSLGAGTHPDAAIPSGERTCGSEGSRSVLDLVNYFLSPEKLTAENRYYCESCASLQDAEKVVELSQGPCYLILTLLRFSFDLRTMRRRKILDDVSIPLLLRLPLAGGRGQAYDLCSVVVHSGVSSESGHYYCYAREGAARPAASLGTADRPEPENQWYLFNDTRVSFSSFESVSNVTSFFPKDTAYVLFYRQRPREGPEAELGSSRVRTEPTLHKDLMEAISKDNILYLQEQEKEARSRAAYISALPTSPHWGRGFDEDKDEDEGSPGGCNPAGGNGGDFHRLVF
Method in brief: as §1

UniProt Q9UGI0 = molecular target: T4, UniProt Q9UGI0
T4 sequence (whole entry): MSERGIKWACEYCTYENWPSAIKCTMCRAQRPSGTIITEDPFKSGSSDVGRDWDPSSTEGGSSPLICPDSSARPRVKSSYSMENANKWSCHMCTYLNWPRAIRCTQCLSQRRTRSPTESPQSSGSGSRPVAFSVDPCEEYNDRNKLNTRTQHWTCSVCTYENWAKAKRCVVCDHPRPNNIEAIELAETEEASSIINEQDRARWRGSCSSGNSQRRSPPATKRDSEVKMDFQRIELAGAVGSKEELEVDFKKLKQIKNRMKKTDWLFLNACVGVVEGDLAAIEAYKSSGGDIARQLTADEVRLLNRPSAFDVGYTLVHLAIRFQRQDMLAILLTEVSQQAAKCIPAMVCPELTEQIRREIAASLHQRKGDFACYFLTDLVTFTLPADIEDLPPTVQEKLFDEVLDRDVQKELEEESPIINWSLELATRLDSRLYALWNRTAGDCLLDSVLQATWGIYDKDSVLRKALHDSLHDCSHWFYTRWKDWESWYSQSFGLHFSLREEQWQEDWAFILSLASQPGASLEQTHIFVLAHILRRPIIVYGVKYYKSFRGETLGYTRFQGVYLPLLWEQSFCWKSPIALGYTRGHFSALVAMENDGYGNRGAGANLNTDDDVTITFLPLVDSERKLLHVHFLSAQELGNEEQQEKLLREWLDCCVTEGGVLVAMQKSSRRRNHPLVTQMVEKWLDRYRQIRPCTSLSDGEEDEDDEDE
Method in brief: as §1

YOD1 = molecular target: T5, YOD1 (UniProt Q5VVQ6)
T5 sequence (whole entry): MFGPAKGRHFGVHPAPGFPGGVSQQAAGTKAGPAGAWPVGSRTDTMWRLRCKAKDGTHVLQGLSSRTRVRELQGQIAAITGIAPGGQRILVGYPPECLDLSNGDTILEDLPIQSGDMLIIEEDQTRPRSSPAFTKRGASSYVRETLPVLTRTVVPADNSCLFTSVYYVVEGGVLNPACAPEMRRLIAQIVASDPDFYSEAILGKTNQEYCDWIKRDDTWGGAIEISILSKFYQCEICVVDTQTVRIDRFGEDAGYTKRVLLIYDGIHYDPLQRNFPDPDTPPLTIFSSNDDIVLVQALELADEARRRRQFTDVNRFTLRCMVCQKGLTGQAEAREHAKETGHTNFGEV
Method in brief: as §1

Measured: log2 ratio of Biotin-Ahx-Ub-VS probe labelling

Sequence of USP9X (Q93008 whole entry, the tested form may be a part): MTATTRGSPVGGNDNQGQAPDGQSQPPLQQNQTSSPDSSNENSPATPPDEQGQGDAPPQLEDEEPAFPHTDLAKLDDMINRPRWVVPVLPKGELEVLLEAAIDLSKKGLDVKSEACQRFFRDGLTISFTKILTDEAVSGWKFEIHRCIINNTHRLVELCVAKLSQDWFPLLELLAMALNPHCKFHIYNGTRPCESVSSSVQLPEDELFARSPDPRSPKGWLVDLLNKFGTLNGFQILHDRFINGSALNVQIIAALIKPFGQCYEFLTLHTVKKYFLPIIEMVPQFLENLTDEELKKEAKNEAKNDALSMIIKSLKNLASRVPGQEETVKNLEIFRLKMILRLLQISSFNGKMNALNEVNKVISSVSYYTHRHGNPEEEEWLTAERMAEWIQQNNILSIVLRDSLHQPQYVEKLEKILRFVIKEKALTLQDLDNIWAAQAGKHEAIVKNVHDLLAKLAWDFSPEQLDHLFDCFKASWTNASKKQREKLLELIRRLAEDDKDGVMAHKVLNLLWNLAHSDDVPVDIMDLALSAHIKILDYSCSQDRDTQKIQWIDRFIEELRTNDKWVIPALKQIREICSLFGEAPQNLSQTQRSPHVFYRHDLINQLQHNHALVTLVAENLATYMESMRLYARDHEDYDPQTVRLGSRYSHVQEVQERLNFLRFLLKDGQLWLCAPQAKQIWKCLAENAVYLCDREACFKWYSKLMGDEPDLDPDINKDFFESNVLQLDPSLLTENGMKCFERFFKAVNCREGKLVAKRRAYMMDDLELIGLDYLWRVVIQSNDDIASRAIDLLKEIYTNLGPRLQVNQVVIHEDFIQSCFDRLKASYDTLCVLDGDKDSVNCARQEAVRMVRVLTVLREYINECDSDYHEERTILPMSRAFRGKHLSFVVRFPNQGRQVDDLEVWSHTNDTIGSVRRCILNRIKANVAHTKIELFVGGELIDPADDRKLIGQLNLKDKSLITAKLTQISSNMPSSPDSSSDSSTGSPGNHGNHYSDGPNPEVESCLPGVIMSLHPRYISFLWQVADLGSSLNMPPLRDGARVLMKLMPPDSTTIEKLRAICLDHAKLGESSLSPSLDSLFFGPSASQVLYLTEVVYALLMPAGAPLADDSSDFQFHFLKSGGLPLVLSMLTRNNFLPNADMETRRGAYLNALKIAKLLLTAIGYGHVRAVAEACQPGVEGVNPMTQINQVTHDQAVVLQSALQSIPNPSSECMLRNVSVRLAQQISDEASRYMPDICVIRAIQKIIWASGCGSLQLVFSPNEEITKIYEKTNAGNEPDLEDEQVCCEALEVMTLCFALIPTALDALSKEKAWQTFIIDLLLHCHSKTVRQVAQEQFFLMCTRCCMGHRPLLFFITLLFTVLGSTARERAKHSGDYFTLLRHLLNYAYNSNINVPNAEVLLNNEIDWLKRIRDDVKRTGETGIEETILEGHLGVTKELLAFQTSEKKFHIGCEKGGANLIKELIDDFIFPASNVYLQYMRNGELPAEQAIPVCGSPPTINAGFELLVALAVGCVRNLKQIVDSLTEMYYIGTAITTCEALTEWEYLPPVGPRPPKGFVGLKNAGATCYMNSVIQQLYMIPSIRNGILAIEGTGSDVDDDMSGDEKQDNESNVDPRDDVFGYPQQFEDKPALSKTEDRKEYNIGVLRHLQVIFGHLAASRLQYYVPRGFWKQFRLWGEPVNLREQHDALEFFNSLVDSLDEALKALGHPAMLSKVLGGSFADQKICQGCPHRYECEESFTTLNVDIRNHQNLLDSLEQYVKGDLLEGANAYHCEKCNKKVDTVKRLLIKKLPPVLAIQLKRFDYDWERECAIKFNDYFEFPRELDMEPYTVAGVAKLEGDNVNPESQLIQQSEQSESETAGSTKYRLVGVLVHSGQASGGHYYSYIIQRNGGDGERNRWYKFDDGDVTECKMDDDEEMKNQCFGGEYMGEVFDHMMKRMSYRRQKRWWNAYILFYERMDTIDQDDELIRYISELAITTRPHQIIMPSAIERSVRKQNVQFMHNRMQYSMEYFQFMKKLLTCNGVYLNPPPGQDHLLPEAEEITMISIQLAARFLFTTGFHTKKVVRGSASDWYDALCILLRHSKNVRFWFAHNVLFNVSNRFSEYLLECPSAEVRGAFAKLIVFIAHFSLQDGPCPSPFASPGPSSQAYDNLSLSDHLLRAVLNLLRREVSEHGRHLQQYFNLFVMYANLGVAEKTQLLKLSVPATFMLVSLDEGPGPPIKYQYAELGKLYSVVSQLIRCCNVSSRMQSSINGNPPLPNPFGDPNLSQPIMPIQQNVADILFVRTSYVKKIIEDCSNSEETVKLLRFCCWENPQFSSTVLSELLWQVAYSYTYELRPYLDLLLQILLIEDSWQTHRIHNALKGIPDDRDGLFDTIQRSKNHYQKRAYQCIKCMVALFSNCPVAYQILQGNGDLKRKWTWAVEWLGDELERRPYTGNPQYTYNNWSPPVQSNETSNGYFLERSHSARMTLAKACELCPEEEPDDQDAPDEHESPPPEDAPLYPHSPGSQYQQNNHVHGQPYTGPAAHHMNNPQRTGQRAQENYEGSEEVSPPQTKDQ

O=C(CCl)NC1CCN(C(=O)C2CCCCC2)CC1
inactive: USP9X 0.243 | UniProt O00487 0.0749 | UniProt O00507 -0.257 | UniProt P51784 0.122 | UniProt Q5T2D3 0.0478 | UniProt Q8TE49 -0.283 | UniProt Q9P2H5 0.125 | UniProt Q9UGI0 -0.0541 | YOD1 -0.0714
